This is a sample that favours compounds with a hit; in the whole collection about 3.5% have one here.
TEAD-YAP inh: TEAD-YAP interaction inhibition; inhibition, % at 9.12 µM; 1.4% of 640,000 active; HEK-TIYL cells, TEAD-Gal4/YAP UAS-luciferase luminescence; in the data active means inhibition above about 32%
GPR151 ag: activates the human receptor GPR151; Q8TDV0; PathHunter beta-arrestin GPR151 cells, luminescence; activation, % at 11.2 µM; 1% of 650,000 active; AID 1508602; in the data active means activation above about 4.9%
Target sequence (Q8TDV0 whole entry, looked up): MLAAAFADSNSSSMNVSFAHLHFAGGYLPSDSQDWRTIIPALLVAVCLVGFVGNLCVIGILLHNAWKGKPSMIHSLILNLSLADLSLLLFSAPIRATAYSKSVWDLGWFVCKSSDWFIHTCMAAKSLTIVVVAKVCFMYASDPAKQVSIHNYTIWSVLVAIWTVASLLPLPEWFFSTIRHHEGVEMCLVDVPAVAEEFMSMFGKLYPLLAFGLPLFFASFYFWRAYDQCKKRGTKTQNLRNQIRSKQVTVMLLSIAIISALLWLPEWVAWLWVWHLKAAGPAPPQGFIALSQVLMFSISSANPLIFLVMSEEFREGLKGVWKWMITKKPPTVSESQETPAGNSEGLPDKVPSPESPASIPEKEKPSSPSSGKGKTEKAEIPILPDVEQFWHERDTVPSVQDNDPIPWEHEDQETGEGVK
FBW7 act: human FBW7 E3 ligase activation, primary screen; Q969H0; AlphaScreen FBW7–phospho-cyclin E peptide binding, activator screen; normalized activity (activation), % at 26.1 µM; 0.13% of 650,000 active; AID 1259310; in the data active means normalized activity above about 1.9%;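 further: purified mutant Fbw7 with reduced substrate affinity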
MITF primary: human MITF inhibition, primary screen; O75030; AlphaScreen MITF homodimerization, bead proximity signal; inhibition, % at 2.6 µM; 0.91% of 650,000 active; in the data active means inhibition above about 50%
Of the large screens only hits and unclear results are named; the others gave an inactive call; ! = repeats disagree.

CC(C)(C)N1C(=O)c2ccc(C(=O)Nc3ccccc3C(=O)O)cc2C1=O	none
Cc1cc(N/N=C/c2ccc(O)cc2O)nc(-c2ccccc2O)n1	TEAD-YAP inh 43
CC(C)C/C(=N\NC(=O)CNC(=O)c1ccccc1Br)c1ccccc1	none
O=C1C=C(Nc2cccc(C(=O)O)c2)c2ccccc2C1=O	none
COc1ccc(C2CC(=O)c3c([nH]c(C(=O)OCCOC(C)C)c3C)C2)cc1OC (centres undefined)	TEAD-YAP inh 32.0
CCOC(=O)c1ccc(COC(=O)c2ccccc2NC(C)=O)c(Br)c1	none
Cc1ccnc(NC(c2ccc(F)cc2)c2ccc3cccnc3c2O)c1 (centres undefined)	TEAD-YAP inh 72.7
O=C(Nc1ccc(-c2nc3ccccc3o2)cc1)C1CCN(CCCn2cccn2)CC1	TEAD-YAP inh 77.6
O=C(Oc1cccc(NC(=O)c2ccccc2Cl)c1)c1cccc(S(=O)(=O)N2CCCCC2)c1	TEAD-YAP inh 54.1
Oc1ccc(-c2cnc3c(N4CCOCC4)nccn23)cc1	TEAD-YAP inh 79
Cc1cc(=O)oc2c1ccc1oc(C(=O)c3ccc(Cl)cc3)c(-c3ccccc3)c12	TEAD-YAP inh 63
CC(=O)N(/C=C1\Sc2ccccc2C1=O)c1ccc(C)cc1	TEAD-YAP inh 69.8
CCC(C)C(=O)Nc1nnc(COC)s1 (centres undefined)	none
CCOc1ccc(C2NC(c3ccc(OCC)cc3)C3C(=O)C2C(c2ccc(OCC)cc2)NC3c2ccc(OCC)cc2)cc1 (centres undefined)	none
Cc1cccc(C(C#N)c2cc(C)nc3ncnn23)c1 (centres undefined)	FBW7 act 2.1
COc1cc(Nc2nc(Nc3cnccn3)nc3nc[nH]c23)cc(OC)c1OC	TEAD-YAP inh 34.3, FBW7 act 4.5
CCc1ccc(-c2cc(C(=O)Nc3ccc(C(=O)OC)cc3)c3ccccc3n2)cc1	none
Fc1ccc(Nc2nc3nonc3nc2Nc2ccc(F)cc2F)c(F)c1	TEAD-YAP inh 90
CCN(CC)C(=O)C1CCCN(c2nc(NCCN3CCOCC3)c3ncn(-c4ccsc4)c3n2)C1 (centres undefined)	TEAD-YAP inh 36
COc1ccc(NC(=S)Nc2ccccn2)cc1	none
CC(C)[C@@H](CO)Nc1ccc2ncc(-c3cccc(O)c3)n2n1	TEAD-YAP inh 39
Cc1ccc(C(=O)NC(C)(C)C)cc1	none
COc1cc(OC)cc(C(=O)Nc2ccc3oc(-c4ccc(C(C)(C)C)cc4)nc3c2)c1	none
CCN(CC)c1ccc(/C=N/N=C(N)N)c(O)c1	TEAD-YAP inh 50
Clc1ccc(-n2ncc3c(NC(c4ccccc4)c4ccccc4)ncnc32)cc1	none
O=C(NC1CC1)c1csc(Nc2cccnc2)n1	none
CCN(CC)C(=O)C1CCCN(c2ccc(-n3cc(CC(=O)NCCN(C(C)C)C(C)C)c4ccccc43)nn2)C1 (centres undefined)	none
C[C@H]1NC(=O)[C@H]2CN(C(=O)c3cccs3)CCN2C1=O	none
COc1ccccc1Nc1nc(-c2cc3ccccc3oc2=O)cs1	TEAD-YAP inh 43
CS(=O)(=O)N1CCN(c2ccc3cccc(-c4cccc(C#N)c4)c3n2)CC1	none
O=C1c2cccc3cccc(c23)C(=O)N1CCCN(C(=O)c1ccc(F)cc1)c1cccc2ccccc12	none
CCN(C(=O)c1ccco1)c1nc2c(s1)CCc1oc(C)cc1-2	none
CNC1=C(N2CCCCC2)C(=O)c2ccccc2C1=O	TEAD-YAP inh 94
N#CC1=C(SCC(=O)Nc2ccccc2Cl)NC(=O)CC1c1ccc(F)cc1 (centres undefined)	none
COc1cccc(CN2CCSCC2)c1OC	none
CCOc1ccc(/C=C2\NC(=S)N(C)C2=O)c(OCC)c1	none
COc1cc(CN2CCC(C(=O)N3CCCC(C)C3)CC2)ccc1O (centres undefined)	none
COc1cc(S(=O)(=O)NCc2ccncc2)ccc1Cl	TEAD-YAP inh 40.4
COc1ccc(CC(=O)Nc2ncc3ccc(-c4cn[nH]c4)cc3c2Cl)cc1	TEAD-YAP inh 40
COCCN1C(=S)NC2c3ccccc3OC13CCCC23 (centres undefined)	TEAD-YAP inh 36
COc1cc2nc(CN3c4ccccc4CC3C)[nH]c(=O)c2cc1OC (centres undefined)	TEAD-YAP inh 48.2
O=C1/C(=C/NCc2ccncc2)SC2C=CC=CC12 (centres undefined)	none
COc1ccc(CCNc2cc(N3CCN(C(=O)c4ccc(Br)cc4)CC3)ccc2[N+](=O)[O-])cc1OC	none
Cc1ccc(Cl)cc1N1CCN(Cc2nnnn2C(C)(C)C)CC1	none
COc1cc2c(cc1OC)C(c1cccs1)N(C(=O)c1cccnc1)CC2 (centres undefined)	TEAD-YAP inh 46
CN=c1scc(-c2ccccc2F)n1/N=C/c1ccc(O)c(O)c1O	TEAD-YAP inh 89
O=C1NC(=O)C(=Cc2ccc(OS(=O)(=O)c3ccc(Cl)cc3)cc2)C(=O)N1	none
Cc1ccc(NC(=O)CN(C)C(=O)COc2ccc(C#N)cc2)cc1	none
CCn1nc(C)c(NC(=O)Cn2nc3n(C)c4ccccc4n3c2=O)c1C	none
COc1cc(Nc2cc(Nc3ccccn3)nc(N)n2)cc(OC)c1OC	TEAD-YAP inh 44
O=C(CCC(=O)N1CCN(c2ccccc2)CC1)N1CCN(c2ccccc2)CC1	none
Cc1ccc(OCC(=O)Nc2ccc(F)c([N+](=O)[O-])c2)cc1C	none
Cc1ccccc1NC(=S)Nc1cccnc1	none
CC(C)c1ccc(CNC(=O)C(=O)NCc2cccnc2)cc1	TEAD-YAP inh 47
C=COCCn1c(Cl)nc2c1c(=O)n(C)c(=O)n2C	none
CCOc1ccc(CSc2n[nH]c(C)n2)cc1	TEAD-YAP inh 88.0
CC(=O)Nc1ccc(Nc2nc(NCCCN3CCCC3=O)nc3c2ncn3-c2ccsc2)cc1	TEAD-YAP inh 39.9
Cc1sc2nc(-c3cccnc3)nc(NCc3cccnc3)c2c1C	TEAD-YAP inh 68, MITF primary 73
CCCCC(CC)C(=O)Nc1ncc([N+](=O)[O-])s1 (centres undefined)	TEAD-YAP inh 43.8
Cc1nc(Nc2nc(-c3ccccc3)cc(=O)[nH]2)nc2ccccc12	none
CCCNc1nc(N2CCc3ccccc3C2)nc2c1ncn2-c1ccsc1	none
CC(=O)Nc1ccc(-c2cnc3cccc(-c4ccccn4)c3c2)cc1	none
Cc1cnc(Nc2ccccc2)nc1Nc1ccc(N2CCOCC2)cc1	TEAD-YAP inh 61.9
CC1CCC(=NNC(=O)OC(C)(C)C)CC1 (centres undefined)	none
CCOc1cc(C=C2C(=O)NC(=O)NC2=O)cc(Br)c1O	none
COc1ccc(S(=O)(=O)N2CCc3ccccc3C2)cc1I	none
CC1N(C)c2cc(NC(=O)c3cccs3)ccc2C1(C)C (centres undefined)	none
CC(=O)Nc1ccc(Nc2nc(-c3ccc(C(=O)N4CCN(C)CC4)cc3)nc3c2ncn3-c2ccsc2)cc1	TEAD-YAP inh 36
CC(C)n1cc(-c2cnc3ccccc3n2)cn1	TEAD-YAP inh 72
CCCS(=O)(=O)N1CCN(Cc2ccccc2[N+](=O)[O-])CC1	none
CN(c1ccccc1)c1ccc(/C=C/[N+](=O)[O-])cc1	TEAD-YAP inh 34

Screening results deposited in PubChem BioAssay by The Scripps Research Institute Molecular Screening Center.
